Laboratory results from the supplement of paper PMC7057948, “A genome-wide approach for identification and characterisation of metabolite-inducible systems” (Nature Communications, 2020).

tested on: KynR/P_H16_RS14030 L-kynurenine biosensor (pEH136); experiment: relative induction of RFP reporter vs primary effector (background-corrected); higher = stronger activation of the biosensor; settings: inducer concentration 5 mM; 6 h; Cupriavidus necator H16; minimal medium + 0.4% gluconate
Experimental: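 C. necator H16 strains, each carrying one of 21 transcription factor/inducible promoter–mRFP biosensor plasmids, were grown in minimal medium in 96-well plates (robotic platform). Each was exposed to 46 structurally or metabolically related compounds at 5 mM at 30 °C. OD-normalised RFP fluorescence was read 6 h later and expressed as relative induction (%) = 100 × (FL compound − FL uninduced)/(FL primary inducer − FL uninduced); mean of n=4.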
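Also: RFP excited at 585 nm with emission read at 620 nm, culture medium blanks subtracted from fluorescence and absorbance prior to normalisation.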

Structure (SMILES) | relative induction of RFP reporter [%]
Oc1ccccc1O [catechol] | 0.704
Oc1ccc(O)cc1 [hydroquinone] | 1.53
NC(=O)CC[C@H](N)C(=O)O [L-glutamine] | -0.513
Cn1c(=O)c2c(ncn2C)n(C)c1=O [caffeine] | 1.64
O=CC(=O)O [glyoxylate] | -0.15
NCC(O)C(=O)O (configuration not stated) [3-amino-2-hydroxypropanoate] | -0.0139
O=C(O)C(O)c1ccccc1 (configuration not stated) [mandelic acid] | -0.345
O=C(O)C(O)C(=O)O [tartronic acid] | 0.115
N[C@@H](Cc1c[nH]c2ccccc12)C(=O)O [L-tryptophan] | 65.7
CCC(=O)O [propanoate] | -0.867
CC(N)CC(=O)O (configuration not stated) [3-aminobutanoate] | -0.097
CCCC(=O)O [butyric acid] | -0.35
